Screens from PubChem.
Rows were chosen to be rich in hits. Some 2.6% of all compounds tested hit in one or more screens of this group.
KCNH2 WT inh: KCNH2 (human, wildtype) channel inhibition | AID 720551 | activity change, % at 1.84 µM | Q12809 | 340,000 compounds, 0.37% hits | U2OS, BacMam KCNH2, thallium flux FluxOr; hits give low values;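 active means maximum activity change below -70%; inconclusive means maximum activity change between -70% and -50%; inactive means maximum activity change above -50%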
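U2OS cells were transduced with wild-type KCNH2 virus (2.03 x 10^8 / mL) for 4 h at room temperature, then cultured overnight at 37 C. Thallium flux was read with FluxOr dye. Rate constants were normalized to DMSO controls.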
KCNH2 3.1 block: inhibitors of human KCNH2 3.1 potassium channel isoform | U2OS KCNH2 3.1, thallium flux FluxOr; hits give low values | activity change, % (tested at about 1.8 µM) | 340,000 compounds, 0.95% hits | AID 720553;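 active means maximum activity change below -70%; inconclusive means maximum activity change from -70% to -50%; inactive means maximum activity change above -50%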;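 further: thallium influx rate constant from kinetic fluorescence after stimulation buffer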
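Kinetic fluorescence (2 min after stimulation buffer) measures Tl+ influx through KCNH2 3.1 expressed by viral transduction in U2OS cells; the rate constant is normalized against DMSO controls serving as positive and negative references.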
TRPV1 ag: agonists of human vanilloid receptor 1 (TRPV1); Q8NER1; TRPV1-expressing cells, Fluo-8 calcium influx, agonist mode; activation, % at 8.33 µM; 320,000 compounds, 0.19% hits; in the data active means activation above about 80%; inconclusive means between about 30% and that limit
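Fluo-8 calcium influx in TRPV1-expressing cells, kinetic read (ex 480/em 520 nm). Compound added and read 3 min for agonist activity, followed by capsaicin at EC20 final and 2 min further read for enhancement.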
p53 reactivation: restores transcriptional activity of mutant p53 | Potency, µM (highest dose often 92.2 µM), usual class: activators | H1299 p53-A138V BP100-luciferase reporter, luminescence, 24 h | 320,000 compounds, 0.063% hits | AID 504706; active means well fitted activation curve with a large enough effect; inconclusive means small, poorly fitted or top-dose-only effect; inactive means no such curve, though single readings can be large or run the other way; further: nearly all actives have a fitted effect of over 45% in size
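p53-null H1299 cells stably carrying temperature-sensitive p53-A138V and a BP100-luciferase reporter were pinned with compounds (4-point, 1:5 series) and held 24 hrs at 37 deg C. Luminescence was read 10 min after detection reagent.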
ClpP mod: qHTS Assay for Activators of ClpP; ATP-dependent Clp protease proteolytic subunit (Bacillus subtilis (strain 168)), P80244; purified B. subtilis ClpP, FRET peptide cleavage, 20 min; Potency, µM (titrated, usually from 57.5 µM); 340,000 compounds, 1.9% hits; AID 651965, 2013; active means well fitted falling curve with a large enough effect; inconclusive means small, poorly fitted or top-dose-only effect; inactive means no such curve, though single readings can be large or run the other way; further: the source files actives as falling curves though it sought activators and does not explain the sign; nearly all actives have a fitted effect of over 65% in size
Target sequence (P80244 whole entry, looked up): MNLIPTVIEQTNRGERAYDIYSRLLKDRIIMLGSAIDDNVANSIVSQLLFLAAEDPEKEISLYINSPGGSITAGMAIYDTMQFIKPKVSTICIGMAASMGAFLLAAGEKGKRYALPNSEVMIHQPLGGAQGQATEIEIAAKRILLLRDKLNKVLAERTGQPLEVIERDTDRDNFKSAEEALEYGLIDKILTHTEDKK
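Buffer: 100 mM Tris/HCl pH8, 100 mM KCl, 0.05% low protease BSA, 2.5% glycerol, 0.01% Tween-20. ClpP 10 microg/mL final; 20 min RT; delta FRET normalized to ADEP and DMSO controls.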
TRPV1 PAM: human TRPV1 potentiation. Q8NER1. TRPV1-expressing cells, Fluo-8 calcium influx, capsaicin EC20 potentiation. potentiation, % at 8.33 µM. 320,000 compounds, 0.02% hits; in the data active means potentiation above about 80%; inconclusive means between about 30% and that limit
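Cells expressing TRPV1 were dye-loaded with Fluo-8 and read kinetically: 10 s baseline, 3 min after compound (agonist portion), then 2 min after EC20 capsaicin (allosteric enhancer portion). Calcium-bound dye fluorescence at 480/520 nm.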
A number is an active result; n = inactive; u = inconclusive; x = not tested or not shown.

SMILES | KCNH2 WT inh | KCNH2 3.1 block | TRPV1 ag | p53 reactivation | ClpP mod | TRPV1 PAM
CCOC(=O)c1sc(Nc2nc3cc4c(cc3s2)OCO4)cc1C | n | n | n | u | 28µM | n
CCC(C)n1nccc1NC(=O)C(C)OC(=O)c1cc2ccccc2[nH]1 (stereo not drawn) | n | n | n | n | 28µM | n
CCCS(=O)(=O)NC(=O)C1(C)CCN(C(=O)c2ccc(SC(F)(F)F)cc2)C1 (stereo not drawn) | x | x | x | x | n | x
Cc1c(Cl)ccc2sc(NC(=O)c3ccco3)nc12 | n | n | 89.5 | n | n | n
O=C(Oc1ccc(Cl)c2cccnc12)N1CCOCC1 | n | n | n | u | 31.6µM | n
COc1cccc(C=Nc2ccccc2C(=O)Nc2ccccc2)c1O | n | n | n | u | 22µM | n
COC(=O)c1[nH]c2cccc(OC)c2c1NC(=O)CN1CCOCC1 | n | n | n | n | 18µM | n
COC(=O)C1N2C(=O)N(C)[C@H](C(=O)OC)[C@H]2SC1(C)C (stereo partly drawn) | x | x | x | x | n | x
C[C@@H]1CN([C@H](C)CO)C(=O)c2cccc(NC(=O)c3ccncc3)c2O[C@@H]1CN(C)Cc1ccc(C(=O)O)cc1 | n | -85 | x | n | n | x
N=c1c(C(=O)NCC2CCCO2)cc2c(=O)n3ccccc3nc2n1Cc1ccc(Cl)cc1 (stereo not drawn) | n | -130.6 | u | n | n | n
COc1ccc(CN2C(=O)N(c3cccc(C)c3)C(=O)C2CC(=O)Nc2ccc(F)cc2)cc1OC (stereo not drawn) | x | x | x | x | n | x
COc1ccc(CNC(=O)c2sc3nc[nH]c(=O)c3c2C)cc1 | x | x | x | x | 40µM | x
COc1cc(CN2CCC(Oc3cc(C(=O)NC4CC4)ccc3OC)CC2)cc(OC)c1 | n | n | n | n | n | n
O=C(NCC(c1cccnc1)N1CCN(c2ccccc2F)CC1)c1ccc(F)cc1 (stereo not drawn) | x | x | x | x | n | x
CCOC(=O)c1cc2c(=O)n3ccccc3nc2n(C(C)C)c1=NC(=O)c1c(-c2ccccc2Cl)noc1C | n | n | n | n | x | n
O=C(O)Cn1c(-c2ccccn2)nc2ccccc21 | n | n | n | x | n | n
CCN(CC)c1ccc(/C=N/NC(=S)NCc2ccco2)cc1 | n | n | n | n | 16µM | n
COCCNC(=O)c1cccc(OC2CCN(Cc3cccc(C(C)=O)c3)CC2)c1 | n | n | n | x | n | u
O=C(N/N=C/c1cc([N+](=O)[O-])ccc1Cl)c1cnccn1 | -144.0 | -188.4 | n | n | x | n
Cn1c(=O)c2c(c3ccccc31)OC(=O)CC2c1cccnc1 (stereo not drawn) | n | n | n | n | n | n
Cn1c(=O)c2cc(NC(=O)NCc3ccc(Cl)cc3Cl)ccc2n1Cc1ccccc1 | x | x | x | x | n | x
CC1CCN(c2nc(-c3cccnc3)nc3scc(-c4ccccc4)c23)CC1 | n | n | n | n | u | n
COCc1cc(C)n(CC(=O)Nc2ccccc2C(=O)OC)c(=O)c1C#N | n | n | n | n | 18µM | n
CC(C)C[C@H](NC(=O)OC(C)(C)C)C(=O)N/N=C/c1ccc2nccnc2c1 | n | n | n | n | n | n
CCOC(=O)c1c(C)c[nH]c1C | n | -85 | n | n | x | n
SMILES | KCNH2 WT inh | KCNH2 3.1 block | TRPV1 ag | p53 reactivation | ClpP mod | TRPV1 PAM
N#CC(C#N)=C1C=C2C=C(N3CCCCCC3)CCC2CC1 (stereo not drawn) | x | n | 93 | n | n | n
CCN(CC)CCNC(=O)Cn1c(-c2ccccn2)nc2ccccc21 | n | n | n | n | 14µM | n
CC1CCC(NC(=O)c2ccc3c(c2)N(Cc2ccccc2)C(=O)c2ccccc2S3(=O)=O)CC1 (stereo not drawn) | x | x | x | x | n | x
O=C(Nc1ccnn1C1CCN(C/C=C/c2ccccc2)CC1)c1cccc(F)c1 | -92 | -99 | n | n | n | n
COc1ccc(CN2CCOCCOCCN(Cc3ccc(OC)cc3)CCOCCOCC2)cc1 | n | -74 | n | n | n | n
O=C(CSc1nc2c([nH]c3ccccc32)c(=O)n1-c1cccc(Cl)c1)N1CCc2ccccc21 | x | x | x | x | n | x
C1=Cc2ccccc2/C1=C/c1ccc2c(c1)OCO2 | x | x | x | x | n | x
C=CCn1c2ccccc2n2nc(C)c(=O)nc12 | n | n | n | n | 22.4µM | n
COC(=O)c1ccccc1NC(=O)N[C@@H](C)C(=O)OC | n | n | n | n | 28.2µM | n
CN(C)C(=O)c1ccc(/C=C/c2ccnc3ccccc23)cc1 | x | x | x | x | n | x
CCCCn1cnc2c(SCc3ccccc3F)nc(N)nc21 | n | n | x | x | n | x
CSCCC(NC(=O)c1occc1C)C(=O)O (stereo not drawn) | n | n | n | n | 25µM | u
CCOC(=O)C1(Cc2ccccc2)CCCN(CCCn2cccn2)C1 (stereo not drawn) | n | n | n | n | n | n
CCOc1cccc2sc(=NC(=O)CCS(=O)(=O)c3ccc(F)cc3)n(C)c12 | n | n | u | n | u | n
CCOC(=O)C1C(=O)NC(C(=O)OCC)(C(=O)OCC)C1CC (stereo not drawn) | n | n | x | x | x | x
COc1ccc(-c2nc(CS(=O)CC(=O)NCc3ccc(F)cc3)c(C)o2)cc1OC (stereo not drawn) | x | x | x | x | 28.2µM | x
CCC(C)c1ccccc1NC(=O)CN(C)CCOc1ccc(Cl)cc1 (stereo not drawn) | n | n | u | n | x | n
CCOC(=O)c1ccccc1NC(=O)N[C@@H](C)C(=O)OC | n | n | n | n | 20µM | n
O=C(Nc1ccc2nc(SCC(=O)N3CCCc4ccccc43)sc2c1)c1ccccc1 | x | x | x | x | 14.1µM | x
COc1cc(Cl)c(C)cc1NC(=O)c1cn(C2CCCC2)c(=O)c2c1c1ccccc1n2C | x | x | x | x | n | x
COc1ccc(CNCc2ccncc2)c(OC)c1 | n | n | n | n | x | n
COc1cccc(/C=C/c2nc(C#N)c(N3CCN(C)CC3)o2)c1 | x | x | x | x | n | x
Cc1ccc(Cn2c(CNC(=O)c3cccc(C)c3)nc3ccccc32)cc1 | x | x | x | x | n | x
Cc1ccc(OCC(=O)Nc2ccc(O)c(C(=O)O)c2)cc1C | n | n | n | n | 22.4µM | n
CC(=O)Nc1sc(C)c(C)c1C(=O)OCC(=O)N(C)C1CCS(=O)(=O)C1 (stereo not drawn) | n | n | n | n | 35µM | n
